Experimental data as given in PubChem BioAssay (Tox21).
Several values for one entry are separate records, joined by “and”; a condition that tells them apart may be missing. Equal entries are not always repeated. Inconclusive results are not listed. The source holds several records for some structures; these can differ, active in one and inactive in another. Activity calls are given as the source filed them. Unless noted, calls come from the whole dose curve; as a rule, active = well fitted curve in the direction sought with a large enough effect in the repeat runs; inconclusive = weak or mixed curves; inactive = no such curve, though single readings can be large; an effect the other way counts as inactive or inconclusive.

Key:
[1] = qHTS assay to identify small molecule agonists of the peroxisome proliferator-activated receptor delta (PPARd) signaling pathway - cell viability counter screen (AID 743211); note: nearly all actives have a fitted effect of over 55% in size; note: potency is the fitted concentration of half-maximal effect
Method in brief: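 HEK293H PPARd-bla, 3000 cells/well; 5 h preincubation 37C/5% CO2; cpd in DMSO, 17 h 37C; B/G FRET substrate 2 h RT; CellTiter-Glo 30 min RT, luminescence.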

[2] = molecular target: Peroxisome proliferator-activated receptor delta (Homo sapiens) (UniProt Q03181); assay: qHTS assay to identify small molecule agonists of the peroxisome proliferator-activated receptor delta (PPARd) signaling pathway (AID 743212; calls by dose curve)
Chain of Peroxisome proliferator-activated receptor delta (Homo sapiens) (Q03181 whole entry, looked up): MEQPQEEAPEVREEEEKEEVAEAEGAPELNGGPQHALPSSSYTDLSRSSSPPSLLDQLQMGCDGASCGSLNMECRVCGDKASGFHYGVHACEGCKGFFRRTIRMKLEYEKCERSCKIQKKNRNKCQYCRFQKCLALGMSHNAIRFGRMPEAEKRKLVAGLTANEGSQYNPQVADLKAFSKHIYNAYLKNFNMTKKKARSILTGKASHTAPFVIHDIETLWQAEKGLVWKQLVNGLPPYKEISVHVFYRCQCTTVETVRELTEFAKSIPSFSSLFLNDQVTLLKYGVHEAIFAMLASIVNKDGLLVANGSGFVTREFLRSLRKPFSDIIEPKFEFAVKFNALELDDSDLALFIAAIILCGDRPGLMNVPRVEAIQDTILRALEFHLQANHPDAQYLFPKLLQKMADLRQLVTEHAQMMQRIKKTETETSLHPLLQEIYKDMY
Method in brief: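 GeneBLAzer UAS-bla HEK293H cells carrying a PPARδ construct were exposed to compounds at 37 °C. Beta-lactamase activity was read by FRET fluorescence after 2 h at room temperature with LiveBLAzer B/G substrate.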

[3] = molecular target: Peroxisome proliferator-activated receptor delta (Homo sapiens) (UniProt Q03181); assay: qHTS assay to identify small molecule antagonists of the peroxisome proliferator-activated receptor delta (PPARd) signaling pathway (AID 743215; active = well fitted inhibition curve with a large enough effect in the signal ratio in the repeat runs, not every such curve was filed as active; the % refers to the signal ratio;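 note: cells stimulated with agonist L165041 at 300 nM final during compound exposure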; note: potency is the fitted concentration of half-maximal effect)
Method in brief: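 HEK293H UAS-bla, PPARd; agonist L165041 300 nM final with cpd in DMSO; 37 C 17 h; FRET substrate, RT 2 h; fluorescence intensity.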

[4] = molecular target: Bile acid receptor (Homo sapiens) (UniProt Q96RI1); assay: qHTS assay to identify small molecule antagonists of the farnesoid-X-receptor (FXR) signaling pathway (AID 743217; active = well fitted inhibition curve with a large enough effect in the signal ratio in the repeat runs, not every such curve was filed as active; the % refers to the signal ratio; note: potency is the fitted concentration of half-maximal effect)
Chain of Bile acid receptor (Homo sapiens) (Q96RI1 whole entry, looked up): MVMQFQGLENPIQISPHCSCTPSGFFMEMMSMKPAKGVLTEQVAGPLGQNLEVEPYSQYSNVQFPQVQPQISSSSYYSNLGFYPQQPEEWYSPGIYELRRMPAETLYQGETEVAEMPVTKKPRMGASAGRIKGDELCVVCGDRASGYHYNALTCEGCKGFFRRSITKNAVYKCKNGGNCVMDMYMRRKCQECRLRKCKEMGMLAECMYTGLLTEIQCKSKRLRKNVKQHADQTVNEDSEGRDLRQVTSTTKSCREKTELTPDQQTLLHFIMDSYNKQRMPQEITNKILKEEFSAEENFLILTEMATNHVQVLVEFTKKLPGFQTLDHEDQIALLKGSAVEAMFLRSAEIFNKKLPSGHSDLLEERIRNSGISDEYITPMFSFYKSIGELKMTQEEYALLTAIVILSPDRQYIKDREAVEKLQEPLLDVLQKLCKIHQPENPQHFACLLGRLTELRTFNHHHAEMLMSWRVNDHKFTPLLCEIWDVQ
Method in brief: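 GeneBLAzer FXR-UAS-bla HEK 293T, CDCA-stimulated (50 uM final). Compound treatment 16 h, 37 °C. Detection: beta-lactamase cleavage of B/G FRET substrate, fluorescence.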

[5] = qHTS assay to identify small molecule agonists of the farnesoid-X-receptor (FXR) signaling pathway - cell viability counter screen (AID 743218); note: nearly all actives have a fitted effect of over 45% in size; note: potency is the fitted concentration of half-maximal effect
Method in brief: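 Parallel cytotoxicity test: compound-treated (16 h, 37 C) HEK 293T FXR-bla reporter cells were lysed with CellTiter-Glo and luminescence recorded.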

[6] = molecular target: Bile acid receptor (Homo sapiens) (UniProt Q96RI1); assay: qHTS assay to identify small molecule agonists of the farnesoid-X-receptor (FXR) signaling pathway (AID 743220; active = well fitted activation curve with a large enough effect in the signal ratio in the repeat runs, not every such curve was filed as active; the % refers to the signal ratio)
Method in brief: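 Beta-lactamase reporter under UAS control in GeneBLAzer FXR HEK 293T cells (5000/well) measured with LiveBLAzer FRET substrate after 2 h at room temperature. Compound exposure lasted 16 h at 37C.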

[7] = qHTS assay to identify small molecule antagonists of the farnesoid-X-receptor (FXR) signaling pathway - cell viability counter screen (AID 743221; active = well fitted cell-killing curve with a large enough effect in the repeat runs, not every such curve was filed as active; note: nearly all actives have a fitted effect of over 50% in size; note: potency is the fitted concentration of half-maximal effect)
Method in brief: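 Luminescence from CellTiter-Glo measures cytotoxicity in GeneBLAzer FXR-UAS-bla HEK 293T cells. Cells were exposed to compounds with 50 uM chenodeoxycholic acid (final) for 16 h at 37 C, in wells also used for the reporter readout.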

[8] = molecular target: Vitamin D3 receptor (Homo sapiens) (UniProt P11473); assay: qHTS assay to identify small molecule agonists of the vitamin D receptor (VDR) signaling pathway (AID 743222; calls by dose curve)
Chain of Vitamin D3 receptor (Homo sapiens) (P11473 whole entry, looked up): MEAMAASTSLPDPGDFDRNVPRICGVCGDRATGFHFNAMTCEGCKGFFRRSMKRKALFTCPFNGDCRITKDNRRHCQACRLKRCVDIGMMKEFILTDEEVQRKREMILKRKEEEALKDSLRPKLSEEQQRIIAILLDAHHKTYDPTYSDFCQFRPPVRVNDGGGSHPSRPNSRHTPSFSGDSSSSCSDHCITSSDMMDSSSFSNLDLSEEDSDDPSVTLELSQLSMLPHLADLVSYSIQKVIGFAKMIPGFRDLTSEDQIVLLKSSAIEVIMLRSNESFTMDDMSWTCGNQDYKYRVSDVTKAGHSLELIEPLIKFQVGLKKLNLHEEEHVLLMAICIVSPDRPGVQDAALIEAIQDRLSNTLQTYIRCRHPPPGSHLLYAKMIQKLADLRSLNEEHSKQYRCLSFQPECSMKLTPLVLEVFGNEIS
Method in brief: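 In VDR-bla cells, compound-induced beta-lactamase expression is quantified by FRET substrate fluorescence. Treatment lasts 16 h at 37C; substrate develops 2 h at room temperature.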

[9] = molecular target: Vitamin D3 receptor (Homo sapiens) (UniProt P11473); assay: qHTS assay to identify small molecule antagonists of the vitamin D receptor (VDR) signaling pathway (AID 743223; active = well fitted inhibition curve with a large enough effect in the signal ratio in the repeat runs, not every such curve was filed as active; the % refers to the signal ratio)
Method in brief: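 Antagonist mode uses 1alpha,25-dihydroxyvitamin D3 at 3 nM final as stimulus. VDR-bla cells receive compounds in DMSO, incubate 16 h at 37C, then a beta-lactamase FRET substrate for 2 h at room temperature before fluorescence measurement.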

[10] = qHTS assay to identify small molecule antagonists of the peroxisome proliferator-activated receptor delta (PPARd) signaling pathway - cell viability counter screen (AID 743213); note: nearly all actives have a fitted effect of over 50% in size; note: potency is the fitted concentration of half-maximal effect
Method in brief: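 Same-well viability: cells pre-incubated 5 h, dosed with compound plus 300 nM L165041, kept 17 h at 37 C, FRET substrate 2 h RT, then CellTiter-Glo 30 min RT and luminescence.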

Measured: Potency

c1ccc2c(c1)c1cccc3ccc4cccc2c4c31
not listed: [10]
inactive: all other assays above

Cc1cc2nc3c(=O)[nH]c(=O)nc-3n(C[C@H](O)[C@H](O)[C@H](O)CO)c2cc1C
inactive: [1] | [2] | [3] | [4] | [6]

OC(CCl)CCl
inactive: [1] | [2] | [3] | [5] | [9]

C[C@]12CCC(=O)C=C1CC[C@@H]1[C@@H]2C(=O)C[C@@]2(C)[C@H]1CC[C@]2(O)C(=O)CO
inactive: [1] | [2] | [5] | [7]

CC(=O)c1ccccn1
not listed: [7] | [8] | [10]
inactive: all other assays above

O=CCCCC=O
inactive: [1] | [2] | [3] | [4] | [6] | [9]

Cc1c(C(N)=O)cc([N+](=O)[O-])cc1[N+](=O)[O-]
not listed: [4] | [5] | [6]
inactive: all other assays above

COC(=O)CCC(=O)OC
not listed: [10]
inactive: all other assays above

Cc1ccc2c(n1)Oc1ccc(C(C)C(=O)OCC(=O)N(C)C)cc1C2 (stereo not given)
not listed: [4] | [6] | [10]
inactive: all other assays above

Cc1cccc(C(=O)O)c1
inactive: [1] | [2] | [3] | [7] | [8] | [9]

CC(C)OC(=O)C(C)(C)Oc1ccc(C(=O)c2ccc(Cl)cc2)cc1
49 µM (active) and inactive: [10]
active: [1] 54.9 µM
inactive: [2] | [4] | [6] | [7] | [9]

O=C(/C=C/C=C/c1ccc2c(c1)OCO2)N1CCCCC1
inactive: [1] | [2] | [6] | [7] | [9]
inactive and 54.9 µM (active): [4]

CCCCC/C=C/C=C/C=O
inactive: [1] | [2] | [3] | [4] | [6] | [7]

CCC(C)OC(=O)c1ccc(O)cc1 (stereo not given)
inactive: [1] | [2] | [3] | [7] | [9]

NNc1ccc(C(=O)O)cc1
inactive: [1] | [2] | [3] | [8] | [9]

c1ccc2c(c1)Oc1ccccc1S2
not listed: [4] | [6] | [10]
inactive: all other assays above

COC(=O)c1ccccc1
inactive: [1] | [2] | [10] | [3] | [7] | [9]

C[C@]12CC[C@H]3[C@@H](CCC4=CC(=O)CC[C@@]43C)[C@@H]1CC[C@@H]2C(=O)CO
inactive: [1] | [2] | [10] | [5] | [8]

Nc1ccccc1N
inactive: [1] | [2] | [3] | [7]

NC=O
not listed: [5] | [8] | [10]
inactive: all other assays above

CCCC(=O)O
inactive: [1] | [2] | [3] | [5] | [8] | [9]

CC(=O)C1(C)CC2=C(CCCC2(C)C)CC1C (stereo not given)
inactive: [1] | [2] | [10] | [3] | [7] | [9]

CC1=CCC(C(C)(C)O)CC1 (stereo not given)
not listed: [10]
inactive: all other assays above

Nc1ccc(Cl)cc1Cl
not listed: [8] | [9] | [10]
inactive: all other assays above

O=C(COc1ccc(Cl)cc1)N1CCN(Cc2ccc3c(c2)OCO3)CC1
inactive: [1] | [2] | [10] | [3] | [7] | [9]

O=C1c2cccc(O)c2C(=O)c2c(O)cccc21
not listed: [6] | [7] | [10]
inactive: all other assays above

CC(C)=CCCC(C)CCO (stereo not given)
inactive: [1] | [2] | [5]

O=C(Nc1ccc(Cl)cc1)Nc1ccc(Cl)c(Cl)c1
inactive: [2] | [6]
active: [10] 19.4 µM | [3] 19.4 µM

CCCCNS(=O)(=O)c1ccccc1
inactive: [1] | [10] | [4] | [6] | [9]

c1ccc2sc(SSN3CCOCC3)nc2c1
inactive: [10] | [4] | [6] | [9]
active: [1] 15.5 µM

O=P(O)(O)O
not listed: [2] | [3] | [5]
inactive: all other assays above

CN(C)C(=N)N=C(N)N
inactive: [1] | [10] | [7]

CC(=O)CC/C=C(\C)CCC=C(C)C
inactive: [1] | [10] | [5] | [8] | [9]

C/C=C/C(=O)O
inactive: [1] | [5] | [8] | [9]

C#C[C@]1(O)CC[C@H]2[C@@H]3CCc4cc(OC)ccc4[C@H]3CC[C@@]21C
not listed: [1] | [8]
inactive: all other assays above

O=C(Nc1ccc([N+](=O)[O-])cc1Cl)c1cc(Cl)ccc1O
active: [1] 219 nM and 259 nM | [10] 1.64 µM | [5] 1.38 µM and 1.16 µM | [7] 3.26 µM
inactive: [6]

O=C(OCc1ccccc1)c1ccccc1O
inactive: [1] | [2] | [7] | [8] | [9]

c1ccc2cc(Nc3ccc(Nc4ccc5ccccc5c4)cc3)ccc2c1
inactive: [1] | [3] | [4] | [5] | [8] | [9]

O=C(c1ccc(OCCN2CCCCC2)cc1)c1c(-c2ccc(O)cc2)sc2cc(O)ccc12
active: [1] 38.9 µM and 12.3 µM and 26.6 µM | [5] 49 µM and 12.3 µM and 23.7 µM | [7] 55 µM

CCCc1c(OCCCCc2nn[nH]n2)ccc(C(C)=O)c1O
not listed: [2] | [7] | [9]
inactive: all other assays above

C#C[C@]1(O)CC[C@H]2[C@@H]3CCC4=Cc5oncc5C[C@]4(C)[C@H]3CC[C@@]21C
inactive: [10]

O=C(c1ccccc1)c1ccccc1O
inactive: [1] | [10] | [5] | [7] | [9]

COC(=O)Nc1nc2ccc(S(=O)c3ccccc3)cc2[nH]1 (stereo not given)
inactive: [10] | [5]

c1ccncc1
inactive: [1] | [10] | [5] | [7] | [8]

C=C(C)C1CC=C(C)CC1 (stereo not given)
inactive: [1] | [5] | [7]

S=C(NC1CCCCC1)NC1CCCCC1
inactive: [2] | [5] | [7] | [8] | [9]

Nc1ccc(S(=O)(=O)Nc2cnc3ccccc3n2)cc1
inactive: [1] | [7] | [9]

CCCCOCCOCCO
inactive: [1] | [10] | [7] | [9]

CNCCCC12CCC(c3ccccc31)c1ccccc12
19.5 µM (active) and inactive: [5]
active: [1] 17.4 µM and 29.8 µM
inactive: [2] | [9]

c1cc(N(CC2CO2)CC2CO2)ccc1OCC1CO1 (stereo not given)
inactive: [10] | [7]

CC(C)CC(C)(O)C#CC(C)(O)CC(C)C (stereo not given)
inactive: [1] | [10] | [5] | [9]

COc1cc([C@@H]2c3cc4c(cc3[C@H](O)[C@H]3COC(=O)[C@H]23)OCO4)cc(OC)c1OC
inactive: [1] | [3]

COc1c(Cl)c(Cl)c(Cl)c(Cl)c1Cl
inactive: [1] | [10] | [4] | [5] | [6]

OC[C@H]1O[C@@H]2O[C@H]3[C@H](O)[C@@H](O)[C@@H](O[C@H]4[C@H](O)[C@@H](O)[C@@H](O[C@H]5[C@H](O)[C@@H](O)[C@@H](O[C@H]6[C@H](O)[C@@H](O)[C@@H](O[C@H]7[C@H](O)[C@@H](O)[C@@H](O[C@H]8[C@H](O)[C@@H](O)[C@@H](O[C@H]1[C@H](O)[C@H]2O)O[C@@H]8CO)O[C@@H]7CO)O[C@@H]6CO)O[C@@H]5CO)O[C@@H]4CO)O[C@@H]3CO
inactive: [1] | [10] | [5] | [7]

O=C1OC2(c3cc(Br)c(O)c(Br)c3Oc3c2cc(Br)c(O)c3Br)c2c(Cl)c(Cl)c(Cl)c(Cl)c21
inactive: [1] | [3] | [5]

CC(C)=CCC/C(C)=C\CO
inactive: [1] | [4] | [6] | [7] | [8] | [9]

CCCCc1oc2ccccc2c1C(=O)c1cc(I)c(OCCN(CC)CC)c(I)c1
inactive: [6] | [9]
active: [1] 22.1 µM and 16.8 µM | [10] 15.6 µM and 23.7 µM | [5] 34.9 µM and 18.8 µM | [7] 34.9 µM and 29.8 µM

Cc1ccc(C(=O)c2cc(O)c(O)c([N+](=O)[O-])c2)cc1
inactive: [1] | [10] | [5] | [9]

CCCCCCCCCCCO
inactive: [3] | [5] | [6] | [7] | [9]
inactive and 43.6 µM (active): [1]

Cc1cccc(N(C)C(=S)Oc2ccc3ccccc3c2)c1
inactive: [10] | [4] | [5] | [6] | [7] | [9]

Nc1ccc(Nc2ccccc2)cc1
inactive: [1] | [5]

CC(C)OB(OC(C)C)OC(C)C
not listed: [2] | [3] | [10]
inactive: all other assays above

CCCCC(CC)COCC1CO1 (stereo not given)
inactive: [1] | [10] | [5] | [7] | [8] | [9]

COc1cccc2c1C(=O)c1c(O)c3c(c(O)c1C2=O)C[C@@](O)(C(=O)CO)C[C@@H]3O[C@H]1C[C@H](N)[C@H](O)[C@H](C)O1
inactive: [1] | [10] | [5] | [7]
active: [3] 1.55 µM and 2.98 µM

O=CCc1ccccc1
not listed: [2] | [3] | [8]
inactive: all other assays above

O=C(O)c1ccccc1Nc1cccc(C(F)(F)F)c1
inactive: [1] | [3] | [7] | [9]
